{
  "source": "PubChem BioAssay (NCATS)",
  "note": "Results filed as inconclusive are left out. Active and inactive are the calls of the source. Calls come from the whole dose curve; as a rule, active = well fitted curve in the direction sought with a large enough effect; inconclusive = small, poorly fitted or top-dose-only effect, or another doubt; inactive = no such curve, though single readings can be large; an effect the other way counts as inactive or inconclusive. % is set by controls: 0 for no effect and ±100 for the full control effect.",
  "data": [
    {"target": "Ubiquitin carboxyl-terminal hydrolase 1 (Homo sapiens) (UniProt O94782)", "sequence (O94782 whole entry, looked up)": "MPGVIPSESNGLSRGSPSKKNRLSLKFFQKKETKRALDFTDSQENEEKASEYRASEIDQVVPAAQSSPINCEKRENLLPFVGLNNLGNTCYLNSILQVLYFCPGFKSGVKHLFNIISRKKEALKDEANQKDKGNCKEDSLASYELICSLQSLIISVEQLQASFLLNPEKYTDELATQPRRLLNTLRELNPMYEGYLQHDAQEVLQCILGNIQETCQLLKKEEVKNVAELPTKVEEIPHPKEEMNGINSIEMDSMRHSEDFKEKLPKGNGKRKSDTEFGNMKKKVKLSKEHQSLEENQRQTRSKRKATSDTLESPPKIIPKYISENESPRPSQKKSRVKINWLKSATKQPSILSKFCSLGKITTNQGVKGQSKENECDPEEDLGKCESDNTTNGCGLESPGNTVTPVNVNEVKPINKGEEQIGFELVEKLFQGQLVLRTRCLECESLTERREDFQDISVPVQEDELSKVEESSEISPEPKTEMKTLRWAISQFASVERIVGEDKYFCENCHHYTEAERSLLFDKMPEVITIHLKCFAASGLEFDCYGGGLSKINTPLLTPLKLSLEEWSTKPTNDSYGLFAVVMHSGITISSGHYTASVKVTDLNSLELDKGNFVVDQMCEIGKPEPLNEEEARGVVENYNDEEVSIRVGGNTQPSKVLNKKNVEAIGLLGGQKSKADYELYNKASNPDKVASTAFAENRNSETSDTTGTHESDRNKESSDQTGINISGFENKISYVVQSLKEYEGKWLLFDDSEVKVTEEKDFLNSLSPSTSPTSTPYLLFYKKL", "assay": "Inhibitors of USP1/UAF1: Pilot qHTS (AID 504865); note: nearly all actives have a fitted effect of over 35% in size; note: potency is the fitted concentration of half-maximal effect;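 for activity change, negative = inhibition: rhodamine fluorescence freed from ubiquitin-rhodamine substrate followed over time; top concentration of the series differs between compounds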", "settings": "purified USP1/UAF1, Ub-rhodamine cleavage fluorescence; series mostly up to 54.9 µM; activity change, negative = inhibition: at the top concentration", "method_in_brief": "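USP1/UAF1 complex at 1 nM preincubated 15 min at room temperature with compound, then Ub-Rho substrate added at 150 nM final. Fluorescence (480/540 nm) read kinetically in 50 mM HEPES pH 7.8, 0.5 mM EDTA, 1 mM TCEP, 0.1 mg/ml BSA, 0.01% Tween-20.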", "values": [
      {"smiles": "COc1ccc2[nH]cc(CCNc3ncncc3-c3cccnc3)c2c1", "activity change, negative = inhibition": "-12.2% (inactive)"},
      {"smiles": "CS(=O)(=O)Nc1cccc(-c2cc(Nc3ccccc3)ncn2)c1", "activity change, negative = inhibition": "-11.9% (inactive)"},
      {"smiles": "COc1ccccc1CNc1cc(-c2ccccc2OC)ncn1", "activity change, negative = inhibition": "-11.4% (inactive)"},
      {"smiles": "CNc1nc(-c2ccc(C(=O)N(C)C)cc2)nc2ccccc12", "activity change, negative = inhibition": "-3.79% (inactive)"},
      {"smiles": "CN(C)C(=O)c1ccc(-c2nccc(-n3ccnc3)n2)cc1", "activity change, negative = inhibition": "-1.09% (inactive)"},
      {"smiles": "Cc1cnc(CNc2cc(-c3ccccc3Cl)ncn2)cn1", "activity change, negative = inhibition": "-5.78% (inactive)"},
      {"smiles": "CN(Cc1ccco1)c1cc(-c2cccc(C#N)c2)ncn1", "activity change, negative = inhibition": "-8.45% (inactive)"},
      {"smiles": "Cc1ccccc1-c1nc(N(C)C)c2ccccc2n1", "activity change, negative = inhibition": "-21% (inactive)"},
      {"smiles": "Cc1noc(C)c1-c1nccc(NCc2ccccc2)n1", "Potency": "25.1 µM (active)"},
      {"smiles": "Cc1cnc(CNc2cc(-c3ccccc3C(F)(F)F)ncn2)cn1", "activity change, negative = inhibition": "-9.62% (inactive)"},
      {"smiles": "CN(C)C(=O)c1ccc(-c2ccc3ncnc(N4CCNCC4)c3c2)cc1", "activity change, negative = inhibition": "-5.53% (inactive)"},
      {"smiles": "COc1cccc(-c2cc(NCc3cccnc3)ncn2)c1", "activity change, negative = inhibition": "-7.93% (inactive)"},
      {"smiles": "COc1ccc2[nH]cc(CCNc3ccnc(-c4ccc5c(c4)OCO5)n3)c2c1", "activity change, negative = inhibition": "-20.6% (inactive)"},
      {"smiles": "Cn1c(=O)c(-c2cc(F)cc(F)c2)nc2cncnc21", "activity change, negative = inhibition": "-11.6% (inactive)"},
      {"smiles": "COc1cccc(-c2cncnc2NCc2cnc(C)cn2)c1", "activity change, negative = inhibition": "-5.03% (inactive)"},
      {"smiles": "COc1ccccc1-c1nc(NCCN2CCOCC2)c2ccccc2n1", "activity change, negative = inhibition": "-4.71% (inactive)"},
      {"smiles": "Cc1cnc(CNc2cc(-c3cccnc3)ncn2)cn1", "activity change, negative = inhibition": "-7.1% (inactive)"},
      {"smiles": "Cc1cnc(CNc2cc(-c3ccccc3C)ncn2)cn1", "activity change, negative = inhibition": "-7.7% (inactive)"}
    ]},
    {"test_system": "not listed separately", "assay": "Primary qHTS for small molecule stabilizers of the endoplasmic reticulum resident proteome: Secreted ER Calcium Modulated Protein (SERCaMP) assay (AID 1508630)", "settings": "SH-SY5Y GLuc-SERCaMP (Gaussia luciferase released on ER calcium loss) secretion, thapsigargin, luminescence; series mostly up to 38.4 µM; activity change, negative = inhibition: at the top concentration", "method_in_brief": "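GLuc-SERCaMP-expressing SH-SY5Y cells, pretreated 16 h with compound, are challenged with thapsigargin to empty ER calcium stores; after 4 h, coelenterazine is added directly to the medium and luminescence is imaged.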", "values": [
      {"smiles": "CC(=O)NCCNc1nc(-c2cccc(NS(C)(=O)=O)c2)nc2ccccc12", "activity change, negative = inhibition": "6.96% (inactive)"},
      {"smiles": "Cc1noc(C)c1-c1nccc(NCCN2CCOCC2)n1", "activity change, negative = inhibition": "18.4% (inactive)"},
      {"smiles": "Cc1cnc(CNc2ccnc(-c3cccc(NS(C)(=O)=O)c3)n2)cn1", "activity change, negative = inhibition": "44.3% (inactive)"},
      {"smiles": "COc1cccc(Cn2c(=O)c(-c3cccc(C#N)c3)nc3cnc(N4CCOCC4)nc32)c1", "activity change, negative = inhibition": "31.2% (inactive)"},
      {"smiles": "CN(C)C(=O)c1ccc(-c2cncnc2-n2ccnc2)cc1", "activity change, negative = inhibition": "-14.4% (inactive)"},
      {"smiles": "COc1ccccc1-c1cc(NCc2cnc(C)cn2)ncn1", "activity change, negative = inhibition": "22.8% (inactive)"},
      {"smiles": "CNc1nc(-c2cccc(C#N)c2)nc2ccccc12", "activity change, negative = inhibition": "-14.1% (inactive)"},
      {"smiles": "COc1ccc2[nH]cc(CCNc3nc(-c4ccc(N(C)C)cc4)nc4ccccc34)c2c1", "activity change, negative = inhibition": "24.9% (inactive)"},
      {"smiles": "COCCNc1nc(-c2c(C)noc2C)nc2ccccc12", "activity change, negative = inhibition": "47% (inactive)"},
      {"smiles": "CN(C)C(=O)c1ccc(-c2ccc3ncnc(N4CCOCC4)c3c2)cc1", "activity change, negative = inhibition": "36.9% (inactive)"},
      {"smiles": "COc1ccccc1CNc1ccnc(-c2ccccc2Cl)n1", "activity change, negative = inhibition": "-13.2% (inactive)"},
      {"smiles": "COc1cccc(Cn2c(=O)c(-c3ccc(F)cc3)nc3cncnc32)c1", "activity change, negative = inhibition": "47.9% (inactive)"},
      {"smiles": "Cc1noc(C)c1-c1nc(NC2CC2)c2ccccc2n1", "activity change, negative = inhibition": "11.6% (inactive)"},
      {"smiles": "COc1cccc(Nc2ncc3ncc(=O)n(C[C@H]4CCCO4)c3n2)c1", "activity change, negative = inhibition": "185% (inactive)"},
      {"smiles": "Cn1cc(-c2nc3cncnc3n(C3CC3)c2=O)c2ccccc21", "activity change, negative = inhibition": "-10.4% (inactive)"},
      {"smiles": "COc1ccc(-c2nc3cnc(OCc4ccccc4)nc3n(CCC#N)c2=O)cc1", "activity change, negative = inhibition": "6.07% (inactive)"},
      {"smiles": "COc1ccc2[nH]cc(CCNc3ccnc(-c4ccc(N(C)C)cc4)n3)c2c1", "activity change, negative = inhibition": "40.1% (inactive)"},
      {"smiles": "Cn1cc(-c2nc3cncnc3n(Cc3ccccc3Cl)c2=O)c2ccccc21", "activity change, negative = inhibition": "43.6% (inactive)"},
      {"smiles": "COc1cccc(-c2cc(NCc3cnc(C)cn3)ncn2)c1", "activity change, negative = inhibition": "-2.22% (inactive)"},
      {"smiles": "CC(=O)NCCNc1nc(-c2ccccc2C)nc2ccccc12", "activity change, negative = inhibition": "-6.36% (inactive)"},
      {"smiles": "COc1ccc(Oc2ncc3nc(-c4ccc(F)cc4)c(=O)n(Cc4cccs4)c3n2)cc1", "activity change, negative = inhibition": "-10.3% (inactive)"},
      {"smiles": "COc1ccc2[nH]cc(CCNc3ncncc3-c3cccnc3)c2c1", "activity change, negative = inhibition": "-1.56% (inactive)"},
      {"smiles": "CS(=O)(=O)Nc1cccc(-c2cc(Nc3ccccc3)ncn2)c1", "activity change, negative = inhibition": "21.9% (inactive)"},
      {"smiles": "COc1ccccc1CNc1cc(-c2ccccc2OC)ncn1", "activity change, negative = inhibition": "81.7% (inactive)"},
      {"smiles": "CNc1nc(-c2ccc(C(=O)N(C)C)cc2)nc2ccccc12", "activity change, negative = inhibition": "-8.26% (inactive)"},
      {"smiles": "CN(C)C(=O)c1ccc(-c2nccc(-n3ccnc3)n2)cc1", "activity change, negative = inhibition": "18.3% (inactive)"},
      {"smiles": "Cc1cnc(CNc2cc(-c3ccccc3Cl)ncn2)cn1", "activity change, negative = inhibition": "35.6% (inactive)"},
      {"smiles": "CN(Cc1ccco1)c1cc(-c2cccc(C#N)c2)ncn1", "activity change, negative = inhibition": "20.7% (inactive)"},
      {"smiles": "Cc1ccccc1-c1nc(N(C)C)c2ccccc2n1", "activity change, negative = inhibition": "-22.2% (inactive)"},
      {"smiles": "Cc1noc(C)c1-c1nccc(NCc2ccccc2)n1", "activity change, negative = inhibition": "33.9% (inactive)"},
      {"smiles": "Cc1cnc(CNc2cc(-c3ccccc3C(F)(F)F)ncn2)cn1", "activity change, negative = inhibition": "20.5% (inactive)"},
      {"smiles": "CN(C)C(=O)c1ccc(-c2ccc3ncnc(N4CCNCC4)c3c2)cc1", "activity change, negative = inhibition": "40.8% (inactive)"},
      {"smiles": "COc1cccc(-c2cc(NCc3cccnc3)ncn2)c1", "activity change, negative = inhibition": "-5.84% (inactive)"},
      {"smiles": "COc1ccc2[nH]cc(CCNc3ccnc(-c4ccc5c(c4)OCO5)n3)c2c1", "activity change, negative = inhibition": "-2.34% (inactive)"},
      {"smiles": "COc1ccc(CNc2ncncc2-c2ccc(C(=O)N(C)C)cc2)c(OC)c1", "activity change, negative = inhibition": "19.6% (inactive)"},
      {"smiles": "Cn1c(=O)c(-c2cc(F)cc(F)c2)nc2cncnc21", "activity change, negative = inhibition": "-2.42% (inactive)"},
      {"smiles": "COc1cccc(-c2cncnc2NCc2cnc(C)cn2)c1", "activity change, negative = inhibition": "52.8% (inactive)"},
      {"smiles": "COc1ccccc1-c1nc(NCCN2CCOCC2)c2ccccc2n1", "activity change, negative = inhibition": "-6.84% (inactive)"},
      {"smiles": "Cc1cnc(CNc2cc(-c3cccnc3)ncn2)cn1", "activity change, negative = inhibition": "24.4% (inactive)"},
      {"smiles": "Cc1cnc(CNc2cc(-c3ccccc3C)ncn2)cn1", "activity change, negative = inhibition": "35.9% (inactive)"}
    ]}
  ]
}
